# Screening results: PubChem BioAssay, several laboratories
# Rows were chosen to be rich in hits. Some 22% of all compounds tested hit in one or more screens of this group.
# CYP2C9 activ: increases human cytochrome P450 2C9 activity; AID 1024; recombinant CYP2C9, luciferin-H conversion, luminescence; hits give high values; factor 1 = untreated enzyme, 0 = blocked; 1.4% of 96,000 active; activation factor at 5 µM;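 active means activation factor of 2 or more for CYP2C9 at a 5 µM dose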;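 further: 0 = sulfaphenazole-blocked wells and 1 = vehicle-only wells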
# Target sequence (P11712 whole entry, looked up): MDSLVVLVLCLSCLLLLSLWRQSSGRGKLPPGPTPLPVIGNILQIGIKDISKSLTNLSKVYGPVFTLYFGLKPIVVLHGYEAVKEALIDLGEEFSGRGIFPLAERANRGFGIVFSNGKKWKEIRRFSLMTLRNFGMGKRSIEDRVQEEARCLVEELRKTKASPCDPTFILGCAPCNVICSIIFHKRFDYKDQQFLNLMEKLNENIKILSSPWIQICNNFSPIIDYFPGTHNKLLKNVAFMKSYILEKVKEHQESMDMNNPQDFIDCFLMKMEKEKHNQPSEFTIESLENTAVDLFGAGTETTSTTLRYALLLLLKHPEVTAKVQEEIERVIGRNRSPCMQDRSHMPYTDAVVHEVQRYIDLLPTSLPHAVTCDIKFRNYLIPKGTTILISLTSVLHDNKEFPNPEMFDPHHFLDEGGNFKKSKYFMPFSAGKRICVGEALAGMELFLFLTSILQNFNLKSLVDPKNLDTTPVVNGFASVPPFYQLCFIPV
# CYP2C19 act: activators of human cytochrome P450 2C19; recombinant CYP2C19, luciferin-H EGE luminescence; hits give high values; 0 = fully inhibited enzyme, 1 = untreated enzyme; 96,000 tested, under 10 active; P33261; activation factor at 5 µM;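 active means activation factor of at least 2 at 5 µM in the primary screen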;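 further: 0 = wells with 2.5 mM tranylcypromine and 1 = vehicle-only wells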
# CYP2C9 inh: blocks human cytochrome P450 2C9; P11712; CYP2C9 Supersomes, luciferin-H conversion, luminescence; inhibition, % at 5 µM; 20% of 96,000 active;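 active means blocking of liver enzyme CYP2C9 beyond about 50% at 5 µM, limit read from the data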
# cytoskel mod: alters cytoskeleton assembly in HUVEC cells | HUVEC TNFa F-actin phalloidin imaging, high content | inhibition, % at 2 µM | 0.18% of 91,000 active;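 active means inhibition above the batch mean plus 3 SD and confirmed as a hit by visual image inspection, cut at about 30% in these data, passing the limit was not always enough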
# CYP2C19 inh: inhibitors of human CYP2C19; inhibition, % at 5 µM; AID 778; 21% of 96,000 active; P33261; CYP2C19 Supersomes, luciferin-H EGE luminescence, 30 min;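 active means CYP2C19 inhibition above a set limit at 5 µM in the primary screen, cut at about 50% in these data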;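 further: plate controls were negative control wells for no effect and 2.5 mM tranylcypromine positive control for full effect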
# E-sel TNF inh: TNF alpha driven E-selectin expression inhibition | HUVEC TNFa-induced E-selectin immunofluorescence, high content | inhibition, % at 2 µM | 0.71% of 120,000 active | AID 1246;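 active means inhibition above the batch mean plus 3 SD, and confirmed as a hit on visual image review, cut at about 43% in these data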;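 further: 0% = TNF-stimulated DMSO wells and 100% = unstimulated control wells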
# * marks the source's active call; other numbers are inactive results; . = no result given.
SMILES,CYP2C9 activ,CYP2C19 act,CYP2C9 inh,cytoskel mod,CYP2C19 inh,E-sel TNF inh
COc1cccc(N/C=C(\C#N)c2ccc(OCCCF)cc2)c1,0.6,0.9,42,10,14,6
COC(=O)C1=C(CSCc2ccco2)NC(=O)NC1c1cc(C)ccc1C (stereo not given),0.2,0.1,80*,-11,91*,-18
CCN(CC)c1ccc(/C=C2/C(=O)c3ccc(C(=O)O)cc3C2=O)cc1,.,.,.,.,.,11
Cc1nc2ccccc2nc1OCC(=O)Nc1cc(C(F)(F)F)ccc1N1CCOCC1,0.7,0.9,34,-6,7,11
Cc1ccc(-c2csc3nnc(SCC(=O)Nc4cccc(C)n4)n23)cc1,0.5,0.4,53*,-22,57*,.
Cc1cccc(CC(C)NC(=O)CCc2nnc(CCCCc3ccccc3)o2)n1 (stereo not given),.,.,.,.,.,-35
CC1(C)Cc2ccccc2-c2n[nH]c(=S)n21,0.5,0.7,53*,-29,26,.
CCOc1ccccc1NC(=O)/C(C#N)=C/c1c(C)nn(-c2ccc(F)cc2)c1Cl,.,.,.,.,.,-18
COc1cccc2c1OC1(C)CC2NC(=O)N1 (stereo not given),1.1,1,-9,-5,4,-30
Cn1c(=O)c2c(nc(NC3CCCCC3)n2CC(O)COc2ccccc2)n(C)c1=O (stereo not given),0.5,0.6,52*,-1,37,-16
COc1cccc(-c2nnc(SCC(=O)OC(C)C)n2Cc2ccco2)c1,0.1,0.2,85*,20,80*,9
Cc1ccc(S(=O)(=O)N2CCCCC2)cc1NC(=O)CSc1ccc2c(c1)OCCO2,.,.,.,.,.,25
CCCOC(=O)c1ccc(OCC(O)CN2CCN(C(=O)c3ccccc3)CC2)cc1 (stereo not given),0.4,0.9,64*,7,11,-2
Cc1ncc2c(c1OC(=O)c1ccc([N+](=O)[O-])cc1)COC(C)(C)OC2,1.1,0.9,-8,14,15,-20
CCc1ccc2[nH]c(=O)c(CN(Cc3ccccc3OC)Cc3nnnn3Cc3ccco3)cc2c1,0,0.4,96*,1,58*,-15
CCCCNC(=O)c1cc2c(-c3ccc(Cl)cc3)nn(C)c2s1,0.4,0.6,59*,-5,42,7
Cc1ccccc1-c1cc(-c2ccccc2O)n[nH]1,0,0.1,96*,-2,93*,-4
Cc1ccc([C@@H]2C3COCC=C3C(C#N)=C(N)C2(C#N)C#N)o1 (stereo not given in full),0.5,0.3,49,-1,69*,.
O=C(NCc1ccccc1Cl)c1cnc2n(c1=O)CCS2,1,0.4,4,-24,64*,34
FC(F)C(F)(F)C1=CC(c2cccs2)=NCCN1,1.1,0.9,-7,15,15,0
CCN(C(=O)CSc1nnc(Cn2nnc3ccccc32)o1)c1nc(-c2ccccc2)cs1,0.6,0.7,40,-6,26,0
CCOP(=O)(OCC)/C(=C/N1CCCCC1)NC(=O)c1ccccc1,.,.,.,.,.,-7
COC(=O)c1cccc(NC(=O)c2nn(C(C)C)c(=O)c3ccccc23)c1,0.6,0.9,39,-14,7,.
COc1ccc(CN2CCN(S(=O)(=O)c3ccc(C)cc3)CC2)cc1Br,0.5,0.8,45,9,23,-8
CCN(C(=O)Cc1c(C(=O)O)[nH]c2ccccc12)c1cc(OC)ccc1OC,0.9,1.2,14,-1,-18,1
SMILES,CYP2C9 activ,CYP2C19 act,CYP2C9 inh,cytoskel mod,CYP2C19 inh,E-sel TNF inh
CCN(CC)S(=O)(=O)c1cc(C(=O)Oc2cccc(-c3cnc4ccccc4n3)c2)ccc1Br,0.5,0.4,47,10,64*,12
O=C(Nc1nc(-c2cc(Cl)sc2Cl)cs1)c1cccs1,0.2,0.7,83*,.,33,.
Cc1ccc2[nH]c(=O)c(CN(CC3CCCO3)S(=O)(=O)c3c(C)ccc4nsnc34)cc2c1 (stereo not given),0.5,0.7,52*,-75,29,.
O=C(CSc1nnc2ncccn12)N1CCCCCC1,1,1,1,0,3,-15
Cn1nc(C(F)(F)F)c(C(=O)Nc2ccc(F)cc2F)c1Sc1cccc(C(F)(F)F)c1,0.4,0.1,60*,6,87*,-1
CCCCCn1c(CCNC(=O)CCC)nc2ccccc21,0.8,0.7,17,-1,32,.
CCOc1ccc(NC(=O)c2cc3c(=O)n(C)c4ccccc4c3n2C)cc1,0.2,0.7,84*,0,32,28
COc1ccc(-c2nc(Cn3c(SCc4ccc(F)cc4)nc4ccncc43)c(C)o2)cc1OC,0.1,0.1,90*,5,89*,-23
CC(=O)C1=C(O)CCC1=N,1,1,2,.,0,-3
COc1ccc(S(N)(=O)=O)cc1N(C)S(=O)(=O)c1ccccc1,.,.,.,.,.,31
CCOC(=O)c1c(NC(=O)c2ccco2)n(C2CCCCC2)c2nc3ccccc3nc12,0.5,1,55*,-31,-3,9
N#Cc1c(NC(=O)CN2CCN(S(=O)(=O)c3ccc4c(c3)OCCO4)CC2)sc2c1CCC2,0.9,0.9,8,28,14,.
O=C(NCc1ccccn1)/C(=N/O)c1ccccc1,1.1,1,-5,18,3,.
C#CCNc1nc(C)nc2c1nnn2Cc1ccccc1F,1,0.5,4,-2,52*,-29
Cc1ccc(CNC(=O)CCS(=O)(=O)c2ccc(Br)s2)o1,1.1,1,-12,10,5,-5
COc1ccccc1C(=O)n1nc(-c2ccccc2)nc1NCc1ccco1,0.4,0.4,59*,-15,61*,-9
COc1c2ccc(C(=O)NCc3cc(C(F)(F)F)cc(C(F)(F)F)c3)cc2nn1C,1,0.9,3,4,7,.
CC(C)(C)c1nnc2sc(SCC(=O)N3CCCc4ccccc43)nn2c1=O,0.6,0.3,41,12,71*,-26
CCOc1ccc(S(=O)(=O)Nc2ccc(F)cc2)c(C)c1C,0,0,100*,-5,100*,.
O=C(COC(=O)c1cc(S(=O)(=O)NCc2ccccc2)ccc1O)NCc1ccccc1,0.5,0.9,46,0,8,13
CC(C)CO/C(=N/S(=O)(=O)c1ccccc1)c1ccccc1,0.2,0.2,78*,-1,76*,25
COc1cc2c(cc1NC(=O)COC(=O)Cn1cnc3ccccc31)oc1ccccc12,0.4,0.6,61*,-11,40,40
Cc1ccc(Cl)cc1N1CCN(C(=O)c2cc3c(=O)n(C)c4ccccc4c3n2C)CC1,0,0.2,98*,6,77*,1
COc1cc(NC(=O)Cn2ncc3c2-c2ccccc2OC3)cc(OC)c1OC,0.6,0.5,40,-14,55*,.
COc1cccc(C2CC(c3ccccc3Cl)Nc3ncnn32)c1 (stereo not given),.,.,.,-1,.,-13
O=C(COc1ccccc1)Nc1ccccc1N1CCN(c2ccccc2)CC1,0.4,0.8,56*,-1,21,-5
COC(=O)C1CSC(C(=O)OC)N1C(=O)Nc1ccc(Cl)c(Cl)c1 (stereo not given),0.3,0.4,67*,-12,61*,-3
Cc1ccc(SCCC(=O)Nc2cccc(N(C)S(C)(=O)=O)c2)cc1,0.2,0.1,83*,.,91*,15
